# Mtb RmlCD inh: M. tuberculosis RmlC/RmlD inhibition | inhibition, % at 3.6 µM | 0.03% of 160,000 active | P9WH09+P9WH11 | RmlC+RmlD coupled enzyme assay, percent inhibition; primary screen in compound mixtures; in the data active means inhibition mostly above about 34%, no sharp cut-off
# RecA splice inh: Mtb RecA intein splicing inhibition | cell-free RecA intein splicing, fluorescence | inhibition, % (no concentration beside the values) | 0.75% of 290,000 active | AID 2221; in the data active means inhibition above about 30%;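 further: 0% = vehicle wells and 100% = reference inhibitor control wells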
# Target sequence (P9WHJ3 whole entry, looked up, canonical isoform): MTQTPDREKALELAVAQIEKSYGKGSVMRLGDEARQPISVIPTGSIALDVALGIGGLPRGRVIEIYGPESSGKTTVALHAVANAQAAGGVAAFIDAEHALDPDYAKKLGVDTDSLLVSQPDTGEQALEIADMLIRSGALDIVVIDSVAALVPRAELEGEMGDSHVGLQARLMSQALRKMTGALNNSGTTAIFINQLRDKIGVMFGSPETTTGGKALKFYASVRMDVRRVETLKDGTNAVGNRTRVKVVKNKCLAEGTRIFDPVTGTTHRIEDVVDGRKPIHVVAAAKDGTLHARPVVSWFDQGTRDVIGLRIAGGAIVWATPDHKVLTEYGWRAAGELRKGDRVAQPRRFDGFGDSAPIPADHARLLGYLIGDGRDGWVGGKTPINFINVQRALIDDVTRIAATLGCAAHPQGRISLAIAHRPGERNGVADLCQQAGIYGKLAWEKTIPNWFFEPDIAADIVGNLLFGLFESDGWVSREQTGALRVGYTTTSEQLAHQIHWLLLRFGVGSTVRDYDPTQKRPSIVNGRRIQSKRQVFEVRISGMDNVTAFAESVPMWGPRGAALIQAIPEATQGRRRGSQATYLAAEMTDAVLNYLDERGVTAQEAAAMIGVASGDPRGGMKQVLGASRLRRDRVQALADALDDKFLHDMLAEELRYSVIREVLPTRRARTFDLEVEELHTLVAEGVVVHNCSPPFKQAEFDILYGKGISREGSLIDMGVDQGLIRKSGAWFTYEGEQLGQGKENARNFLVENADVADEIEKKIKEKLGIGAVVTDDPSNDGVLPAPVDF
# GFP chromo cs: counter-screen GFP chromophore formation inhibition; EC50, µM; cell-free GFP chromophore formation, fluorescence; shares compounds with RecA splice inh; 83% of 2,100 active; call rule not given here
# Starred values were filed as active, the others as inactive; i = inactive; x = no result given. A selection: hits, their analogues and other compounds. The true share with any hit is near 0.77%.
SMILES,Mtb RmlCD inh,RecA splice inh,GFP chromo cs
COc1ccc(N2C(=O)C(Cl)=C(N3CCOCC3)C2=O)cc1,x,74.2*,8.7*
CCC(=O)OCCNc1cc(Sc2nc3ccccc3s2)c2nonc2c1[N+](=O)[O-],x,50.0*,4.24*
CCc1cc(C(=O)c2ccc(OC)cc2)c(NC(=O)CCC(=O)O)s1,9.7,3.1,x
Cc1cccc(Cn2cnc3c(nnn3Cc3ccccc3F)c2=O)c1,x,-1.5,x
CC(=O)Nc1c(O)nc(SCC(=O)N2CCN(c3ccc(F)cc3)CC2)[nH]c1=O,-11.1,4.1,x
COc1ccc(Oc2c(Cl)cnn(-c3ccc(C)cc3)c2=O)cc1,10.3,7.3,x
CC(C)(C)OC(=O)NCCc1nnc(SCc2ccccc2Cl)o1,-2.4,1.5,x
CS(=O)(=O)c1ncc(Cl)c(C(=O)Nc2ccc(OC(F)F)cc2)n1,x,78.9*,11.5*
O=C(CSc1nnc(Cc2ccccc2)n1-c1ccc(Cl)cc1)N1CCOCC1,0.1,0.8,x
COc1ccc(CN2C(=O)c3ccccc3C2=O)cc1C(=O)O,x,-1.4,x
Cn1c(=O)c2nncnc2n(C)c1=O,x,0.7,x
COc1ccc(Cl)cc1NC(=O)CN1C(=O)CSC1=O,7.3,1.5,x
Cc1cc(SCC(=O)OCC(=O)N(C)C2CCS(=O)(=O)C2)c(C)cc1Br (stereo not given),x,-3.2,x
Cc1ccc2nc(-c3ccc4c(c3)OCCO4)cn2c1,82.6,2.4,x
CCOC(=O)NNc1ccc2nonc2c1[N+](=O)[O-],-2.8,x,x
COc1ccc(C2CC(C)=C(C#N)S(=O)(=O)C2C#N)cc1 (stereo not given),6.3,-4.9,x
O=S(=O)(Nc1cc2nc3ccccc3nc2n1Cc1ccccc1)c1ccc(Cl)cc1,x,60.2*,6.29*
Cc1onc(-c2ccccc2Cl)c1C(=O)N1CCC(C)CC1,x,1.3,x
COc1ccc(CN2CCNC(=O)C2CC(=O)N(C)Cc2nccs2)c(OC)c1 (stereo not given),x,1.0,x
Oc1ccccc1OCc1nc2ccccc2s1,-4.6,-1.8,x
COC(=O)Cc1[nH]nc2c1C(c1cccc(OC)c1OC)C(C#N)=C(N)O2 (stereo not given),9.6,x,x
Cc1nn(C(C)C(=O)c2cccc(Cl)c2)c(C)c1[N+](=O)[O-] (stereo not given),x,1.0,x
CC(Cn1cncn1)NC(=O)c1cc(COc2cccc(C(F)(F)F)c2)on1 (stereo not given),x,0.6,x
Cc1nc(N)ncc1Sc1ccc(Cl)cc1,17.4,2.8,x
Cc1cc(C(=O)CN2C(=O)c3ccccc3C2=O)c(C)n1C1CC1,-4.2,98.1*,>38
SMILES,Mtb RmlCD inh,RecA splice inh,GFP chromo cs
COc1ccccc1Nc1c2ccccc2nc2ccccc12,x,12.9,x
COc1ccc2c(c1)CC/C(=C\Nc1ccc3c(c1)OCO3)C2=O,-2.9,x,x
O=S(=O)(Nc1cccc2ccccc12)c1ccccc1,-5.4,-0.1,x
O=C(/C=C/c1ccc(O)cc1)c1ccc(NC2=C(N3CCCCC3)C(=O)c3ccccc3C2=O)cc1,-6.3,56.8*,6.07*
COc1cccc(-c2[nH]nc3c2C(c2ccc(C)o2)C(C#N)=C(N)O3)c1 (stereo not given),-10.9,77.8*,17.4*
CCC(=O)Nc1ccc(C(=O)CSc2nnc(-c3ccc(O)cc3)n2CC2CCCO2)cc1 (stereo not given),2.8,0.6,x
COC(=O)Cc1c(C)nc2nc(NCc3ccc(Cl)cc3)[nH]n2c1=O,7.0,-2.5,x
COc1ccc(S(=O)(=O)N(C(=O)c2ccco2)c2cc3sc(=O)oc3c3ccccc23)cc1,-7.1,5.7,x
O=C(O)c1cccc(NC2=C(Cl)C(=O)c3ccccc3C2=O)c1,-2.5,x,x
Cc1nnn(-c2nonc2N)c1C(=O)NNC(=O)c1ccc(Cl)c(Cl)c1,-11.8,-3.0,x
COc1cccc(-n2nnc3c(=O)n(CC(=O)OCc4ccccc4)cnc32)c1,x,-1.1,x
COc1cccc(C(=O)O/N=C(\N)c2ccc([N+](=O)[O-])cc2)c1OC,2.2,51.6*,>38
O=[N+]([O-])c1cc(-c2ccc(C(=S)N3CCOCC3)o2)ccc1Cl,15.4,30.9*,17.6*
CCOC(=O)C1=C(C)n2c(s/c(=C/c3cccc([N+](=O)[O-])c3)c2=O)=NC1c1ccc(O)c(OC)c1 (stereo not given),-0.6,35.1*,36*
Cc1ccc(C)c(S(=O)(=O)Nc2ccc(O)c(C(=O)O)c2)c1,4.2,0.1,x
Clc1cccc(N2CCN(c3ncnc4nc[nH]c34)CC2)c1,-0.1,-1.6,x
Nn1cnnc1N/N=C/c1ccc(Cl)c([N+](=O)[O-])c1,1.6,59.4*,25.4*
CCOc1cc(NC2CS(=O)(=O)CC2O)c(OCC)cc1NC(=O)c1ccccc1 (stereo not given),2.7,59.4*,>38
COc1cc(NC2CCCCC2O)c2nc(-c3ccc(Cl)cc3)ccc2c1 (stereo not given),x,51.2*,0.179*
O=S(=O)(Nc1c(O)ccc2ccccc12)c1ccccc1,x,93.3*,2.2*
O=C(O)c1ccc(CN2C(=O)c3cccc4c([N+](=O)[O-])ccc(c34)C2=O)cc1,x,-93.6,x
COc1ccccc1CNC(=O)COC(=O)Cc1ccsc1,-4.6,-0.7,x
COc1ccc(N/N=C(\C#N)C(=N)SCc2ccccc2)cc1,10.2,55.2*,24.1*
Cc1cccc(C(=O)NC2CCCCCCC2)c1,x,2.2,x
COCCn1c(=N)c(C(=O)NCCc2ccccc2)cc2c(=O)n3cccc(C)c3nc21,x,i,x
SMILES,Mtb RmlCD inh,RecA splice inh,GFP chromo cs
CCc1[nH]nc2c1C(c1ccsc1)C(C#N)=C(N)O2 (stereo not given),x,76.7*,26.2*
O=[N+]([O-])c1cc2cccnc2c2ncccc12,-6.3,x,x
O=C(CC1OC(=O)c2ccccc21)Nc1cc(S(=O)(=O)N2CCOCC2)ccc1OCC(F)(F)F (stereo not given),x,1.0,x
CCOc1ccc(C(c2c(C)[nH][nH]c2=O)c2c(C)[nH][nH]c2=O)cc1OC,5.2,94.5*,0.442*
Cc1[nH]n(-c2ccccc2)c(=O)c1/C=N/NC(=O)c1ccc(O)cc1O,x,40.8*,2.81*
Cc1nc(NCc2cccnc2)c2c3c(sc2n1)CCCC3,89.3,1.7,x
COc1ccc(S(=O)(=O)N2CCCOC2CNC(=O)C(=O)NCCCN2CCOCC2)cc1 (stereo not given),x,1.5,x
O=C(O)C1Nc2c(O)cc(Cl)c([N+](=O)[O-])c2C2C=CCC12 (stereo not given),-7.1,42.8*,13.1*
COc1ccc(N/N=C(\C#N)C(=N)N2CCCCC2)cc1,0.1,2.2,x
CCN1CCN(Cc2cc(=O)oc3ccc(Cl)cc23)CC1,2.3,1.8,x
CCOC(=O)C1=C(C)N=C2SCCC(=O)N2C1c1ccc(OC)cc1 (stereo not given),6.4,4.1,x
Cc1ccc(S(=O)(=O)/C(=C/Cl)NC(=O)c2ccccc2)cc1,-9.1,2.9,x
C/C(CC(=O)N1CCN(C=O)CC1)=N\NC(=O)c1cccc([N+](=O)[O-])c1,11.2,71.3*,32.5*
CCOC(=O)c1ccc([N+](=O)[O-])c(CS(=O)(=O)c2ccc(Cl)cc2)c1,x,0.5,x
CC(=O)Nc1cc(OC(=O)c2ccco2)cc(OC(=O)c2ccco2)c1,6.3,53.6*,7.42*
COc1ccccc1CNC(=O)CCC(=O)N1Cc2cccc(OC)c2Oc2ncccc21,x,-0.5,x
CC(=O)n1cc(N(C(=O)CCl)c2ccccc2)c2ccccc21,-5.9,85.5*,4.41*
CCN(CC)CCN(C)C(=O)CCc1nnc(-c2ccc(C)s2)o1,-6.9,-2.0,x
O=C(O)CC1OCC=C2CN3CCC45c6ccccc6NC4C1C2CC35 (stereo not given),28.3,-0.4,x
CCN1CCN(C2=C(NS(=O)(=O)c3ccc(C)cc3)C(=O)c3ccccc3C2=O)CC1,x,2.6,x
CC(NC(=O)c1cc(-c2ccccc2)nc2ccccc12)C1CCCO1 (stereo not given),-10.8,-1.8,x
CCN(CC)CCN1C(=O)C(=O)/C(=C(/O)c2ccc(C)cc2)C1c1ccncc1 (stereo not given),x,2.1,x
Cc1ccc(C2C(C#N)=C(N)Oc3n[nH]c(C)c32)cc1 (stereo not given),6.9,77.4*,18.8*

# Compound activity (PubChem BioAssay)
